# According to the supplement of paper PMC6555819:
# Tests used:
# Assay in all cases: PBM binding z-score (relative to random genomic background probes); higher = stronger binding; sequences stand for … in GC…GCGATTGACAGCGTAGAATGAAGG
# [1] = tested on: RARb homodimer (NR concentration 270 nM)
# Method in brief: (§1)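 For binding z-scores, the reference was random background probes on custom Agilent 4×180K protein-binding microarrays. These arrays were incubated 1 h with ligand-free nuclear receptor dimers in PBS pH 7.4, 2% milk, 0.02% Triton X-100, 1 mM DTT, 0.2 mg/mL BSA and 0.4 mg/ml salmon testes DNA. Fluorescence was scanned after antibody detection of each partner (one per run) and regression-normalized.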
# [2] = tested on: RARg:RXRa (NR concentration 270 nM, RXRa partner concentration 90 nM)
# Method in brief: as §1
# [3] = tested on: RARg homodimer (NR concentration 270 nM)
# Method in brief: as §1
# [4] = tested on: RXRa DBDmut IVT, anti-RXR (DBD mutation: RXRa K156A/R161A, NR concentration 90 nM)
# Method in brief: as §1
# [5] = tested on: RXRa homodimer (NR concentration 180 nM)
# Method in brief: as §1
# [6] = tested on: THRa:RXRa (NR concentration 90 nM, RXRa partner concentration 90 nM)
# Method in brief: as §1
# [7] = tested on: THRa homodimer (NR concentration 90 nM)
# Method in brief: as §1
# [8] = tested on: VDR:RXRa (NR concentration 270 nM, RXRa partner concentration 90 nM)
# Method in brief: as §1
# [9] = tested on: VDR homodimer (NR concentration 270 nM)
# Method in brief: as §1
Sequence,PBM binding z-score [1],PBM binding z-score [2],PBM binding z-score [3],PBM binding z-score [4],PBM binding z-score [5],PBM binding z-score [6],PBM binding z-score [7],PBM binding z-score [8],PBM binding z-score [9]
TAGCGTAGGTCATGCGGGCCAGTATAGTGTCGGC,2.91,4.14,4.63,0.594,3.78,2.27,-0.424,3.33,0.141
CCTAGTTGGACAGGAGGTCACACACCGGATATGA,3.81,4.2,3.71,1.02,3.96,3.41,2.18,3.69,2.39
CGTCCAAGGACAAGGTCAGTGAAAGAGACTCGAA,3.32,3.17,3.98,1.46,2.22,3.63,2.39,1.54,0.725
CAAACTAGGTCACAGAGGTCAGAGTCCGTGCGTA,5.34,6.58,7.37,3.02,6.43,4.37,2.49,7.34,4.93
TCGCCTAGGTCATGCGGGCCAGTATAGTGTCGGC,3.2,3.96,4.3,1.28,2.9,3.29,1.43,3.04,0.82
CGTGCAAGGTCAAGGTCAGTGAAAGAGACTCGAA,5,6.85,7.64,3.8,6.7,4.26,3.18,4.83,3.35
CCTTACGGGTTAAGGTTATAGCACGGGTGGTACG,1.42,1.43,0.999,-0.691,2.18,2.64,1.75,0.894,0.766
GATACAGGGTCAGCTAGACGCCAGAGTATGGAAA,2.32,4.41,4.12,0.957,4.21,2.43,0.221,2.29,0.722
AGTCAAAGTTCAGGAAGAGGTAACGTAAAGCACG,3.02,5.33,4.81,2.79,2.93,2.91,0.341,2.96,1.81
ACTTACGTGTCAACGAGGTTATAGCACGCGTATA,1.17,1.44,1.18,0.532,1.38,1.99,0.476,5.46,0.875
TTACCAAGGTGATGGTCGTTGATCCCTCTGTAGA,0.0776,-0.376,-0.245,-0.261,0.284,0.769,0.35,-0.193,-0.232
GCAGACAGGTGAATCGCAGGTAACTCAGGGTGGC,0.0663,0.806,0.164,-0.612,0.449,1.31,-0.285,-0.428,-0.754
TCTAGTTGGTAAAAGGTCACACACTCGAAATGCG,5.28,6.21,5.8,2.17,6.64,4.08,2.3,4.89,2.75
TAGCCTGGGTCAGATCGGGCCAGTATACGCTATA,1.61,2.42,2.86,-1.34,1.46,4.11,-0.483,0.452,-1.02
AGAATGAGGTTATACGTAGATCAGAGAAGAAAGT,0.491,1.83,1.42,1.87,2.05,2.25,0.546,1.29,0.887
TCTAGCAGGCCAGAGGGTCACTCCAGAGGTACGG,2.59,2.1,1.86,-0.234,1.97,1.38,-0.258,0.993,0.403
CCTACTGGGCCAGAAAGGTCATTGATGCCGATAA,4.36,4.7,4.43,0.0732,5.18,2.88,0.378,4.91,2.56
ACAGACAAGTGATGAAGGTAACTCAGGCTATCAT,0.0016,-0.0454,0.277,-0.483,0.153,0.639,-0.0791,-0.0224,-0.536
ATATGTTGGTTAGCTGGGGTCATTCAGACTAGGC,3.55,3.66,2.3,1.91,4.97,4.21,3.57,5.16,5.32
AGGACGAGGGCAATGAGTTGATAGCACGGGTGGC,1.44,1.21,1.88,2.22,0.924,1.08,0.181,5.11,3.41
GCTGCTATGTCAACTGATGGTCAGCTAAAGCTCG,0.659,0.506,0.101,0.137,-0.00112,-0.0819,-1.13,-0.38,-0.702
CCTATTAGTCGACCATAAGGGCAACCGAAGCTCG,1.55,0.761,0.875,0.45,0.505,1.33,0.896,0.145,0.533
CTACCAAGGTGAACAAGGTTGTTGATTACTATTC,1.02,0.783,0.877,0.73,0.747,2.05,0.944,4.05,0.267
TCTGCTAGGTCAGTTGGTCAGCTAACGAGCTGCC,2.55,2.58,3.5,0.411,1.02,1.36,-0.176,0.166,-0.401
ATACCAAGGTGATCGTGAGGTCGCTGATACTAAC,1.68,2.37,0.989,0.175,1.43,3.3,2.48,2.39,1.6
CGAGCTAGGTCAGAACAGGACAGTGAAGGATGAT,2.11,2.12,3.53,0.0691,1.07,3.47,-0.106,0.446,-0.325
